Test results reported in PubChem BioAssay (NCATS).
Inconclusive results are not listed. Entries that show only a call come without a potency. Active and inactive are the calls of the source. The call rests on the fitted dose curve; in most records, active means well fitted inhibition curve with a large enough effect; inconclusive means small, poorly fitted or top-dose-only effect; inactive means flat fitted curve, though single readings scatter.

Assays:
Test in all cases: qHTS profiling for inhibitors of Plasmodium falciparum proliferation (AID 504749); further: nearly all actives have a fitted effect of over 60% in size
Settings in all cases: P. falciparum in erythrocytes, SYBR Green DNA, 72 h; series mostly up to 28.7 µM
P93_24 = test system: P93_24
Method in brief: (§1)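 Infected RBCs, 0.3% parasitemia/2.5% Hct final; cpd 72 h, 37 C, 5% CO2; lysis buffer with saponin/triton/SYBR Green I, o/n RT dark; FI 485/535; norm. to artemisinin (0.29 uM) and DMSO.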

P94_40 = test system: P94_40
Method in brief: as §1

PAD = test system: PAD
Method in brief: as §1

PC15 = test system: PC15
Method in brief: as §1

PC26 = test system: PC26
Method in brief: as §1

PC49 = test system: PC49
Method in brief: as §1

SC27B = test system: SC27B
Method in brief: as §1

TAB109 = test system: TAB109
Method in brief: as §1

TAB113 = test system: TAB113
Method in brief: as §1

TAB165 = test system: TAB165
Method in brief: as §1
Potency means the concentration at half of the fitted maximal effect.

Row | SMILES | Potency (P93_24) | Potency (P94_40) | Potency (PAD) | Potency (PC15) | Potency (PC26) | Potency (PC49) | Potency (SC27B) | Potency (TAB109) | Potency (TAB113) | Potency (TAB165)
1 | N=C(N)N1CCc2ccccc2C1 | inactive | inactive | inactive | inactive | inactive | inactive | inactive | inactive | inactive | inactive
2 | Nc1ccc(C(=O)NCC(=O)O)cc1 | inactive | inactive | inactive | inactive | inactive | inactive | inactive | inactive | inactive | inactive
3 | CCCCCCCCCCCCCC[N+](C)(C)Cc1ccccc1 | 7.94 µM (active) | 6.31 µM (active) | 11.2 µM (active) | 6.31 µM (active) | 5.36 µM (active) | 7.94 µM (active) | 7.94 µM (active) | 7.94 µM (active) | 6.31 µM (active) | 5.62 µM (active)
4 | Nc1ccc(S(=O)(=O)NCc2ccccc2)cc1 | inactive | inactive | inactive | inactive | inactive | inactive | inactive | inactive | inactive | inactive
5 | CCCCN=C(N)N=C(N)N | inactive | inactive | inactive | inactive | inactive | inactive | inactive | inactive | inactive | inactive
6 | O=C(Nc1ncc([N+](=O)[O-])s1)c1cccs1 | inactive | inactive | inactive | inactive | inactive | inactive | inactive | inactive | inactive | inactive
7 | Cl/C(=C\n1cncn1)c1ccc(Cl)cc1Cl | inactive | inactive | inactive | inactive | inactive | inactive | inactive | inactive | inactive | inactive
8 | CCCCCCCCCCCCCCCC(=O)O | inactive | inactive | inactive | inactive | inactive | inactive | inactive | inactive | inactive | inactive
9 | CCCCCCCC/C=C\CCCCCCCCN | inactive | inactive | inactive | inactive | inactive | inactive | inactive | inactive | inactive | inactive
10 | C#C[C@]1(O)CC[C@H]2[C@@H]3CCc4cc(OC)ccc4[C@H]3CC[C@@]21C | inactive | inactive | inactive | inactive | inactive | inactive | inactive | inactive | inactive | inactive
11 | Cc1cccc(C)c1NC(=O)c1ccccc1C(=O)O | inactive | inactive | inactive | inactive | inactive | inactive | inactive | inactive | inactive | inactive
12 | CCC1Nc2cc(Cl)c(S(N)(=O)=O)cc2S(=O)(=O)N1 (centres undefined) | inactive | inactive | inactive | inactive | inactive | inactive | inactive | inactive | inactive | inactive
13 | CC1(COc2ccc(CC3SC(=O)NC3=O)cc2)CCCCC1 (centres undefined) | inactive | inactive | inactive | inactive | inactive | inactive | inactive | inactive | inactive | inactive
14 | NS(=O)(=O)Cc1noc2ccccc12 | inactive | inactive | inactive | inactive | inactive | inactive | inactive | inactive | inactive | inactive
15 | CC(=O)NO | inactive | inactive | inactive | inactive | inactive | inactive | inactive | inactive | inactive | inactive
16 | CCCCC(CC)COC(=O)/C=C/c1ccc(OC)cc1 (centres undefined) | inactive | inactive | inactive | inactive | inactive | inactive | inactive | inactive | inactive | inactive
17 | O=C1C(CCS(=O)c2ccccc2)C(=O)N(c2ccccc2)N1c1ccccc1 (centres undefined) | inactive | inactive | inactive | inactive | inactive | inactive | inactive | inactive | inactive | inactive
18 | CC1=C(C(=O)O)N2C(=O)[C@@H](NC(=O)[C@H](N)c3ccccc3)[C@H]2SC1 | inactive | inactive | inactive | inactive | inactive | inactive | inactive | inactive | inactive | inactive
19 | NC(N)=NCc1cccc(I)c1 | inactive | inactive | inactive | inactive | inactive | inactive | inactive | inactive | inactive | inactive
20 | COc1ccc(-c2cc(C(F)F)nn2-c2ccc(S(N)(=O)=O)cc2)cc1F | inactive | inactive | inactive | inactive | inactive | inactive | inactive | inactive | inactive | inactive
21 | COc1ccc(/C=N/NC(=O)c2ccncc2)cc1OC | inactive | inactive | inactive | inactive | inactive | inactive | inactive | inactive | inactive | inactive
22 | CCCCCCCCCCCCCCCCO | inactive | inactive | inactive | inactive | inactive | inactive | inactive | inactive | inactive | inactive
23 | CC(C)Cc1ccc(CC(=O)O)cc1 | inactive | inactive | inactive | inactive | inactive | inactive | inactive | inactive | inactive | inactive

Row | SMILES | Potency (P93_24) | Potency (P94_40) | Potency (PAD) | Potency (PC15) | Potency (PC26) | Potency (PC49) | Potency (SC27B) | Potency (TAB109) | Potency (TAB113) | Potency (TAB165)
24 | Nc1nc(N)c(-c2ccccc2)s1 | inactive | inactive | inactive | inactive | inactive | inactive | inactive | inactive | inactive | inactive
25 | COP(=O)(OC)OC(c1ccc(Cl)cc1)P(=O)(OC)OC (centres undefined) | inactive | inactive | inactive | inactive | inactive | inactive | inactive | inactive | inactive | inactive
26 | CC(=O)Nc1ccc(CC(=O)O)cc1 | inactive | inactive | inactive | inactive | inactive | inactive | inactive | inactive | inactive | inactive
27 | CCC(CC)(CC(=O)Nc1cccc(/C=C/c2nc(C3CCC3)cs2)c1)C(=O)O | inactive | inactive | inactive | inactive | inactive | inactive | inactive | inactive | inactive | inactive
28 | CC[C@H](c1ccc(O)cc1)[C@@H](CC)c1ccc(O)cc1 | inactive | inactive | inactive | inactive | inactive | inactive | inactive | inactive | inactive | inactive
29 | COc1cc(C(=O)NCc2ccc(OCCN(C)C)cc2)cc(OC)c1OC | inactive | inactive | inactive | inactive | inactive | inactive | inactive | inactive | inactive | inactive
30 | CC(=O)Nc1ncc([N+](=O)[O-])s1 | inactive | inactive | inactive | inactive | inactive | inactive | inactive | inactive | inactive | inactive
31 | Nc1ccc(S(=O)(=O)Nc2cnc3ccccc3n2)cc1 | inactive | inactive | inactive | inactive | inactive | inactive | inactive | inactive | inactive | inactive
32 | CCCN(CCc1cccs1)[C@H]1CCc2c(O)cccc2C1 | 6.31 µM (active) | 4.47 µM (active) | 3.16 µM (active) | 6.31 µM (active) | 6.75 µM (active) | 11.2 µM (active) | 4.47 µM (active) | 7.08 µM (active) | 4.47 µM (active) | 4.47 µM (active)
33 | Cc1cc(C)cc(OCC2CNC(=O)O2)c1 (centres undefined) | inactive | inactive | inactive | inactive | inactive | inactive | inactive | inactive | inactive | inactive
34 | Oc1ccccc1C=NCc1ccccc1 | inactive | inactive | inactive | inactive | inactive | inactive | inactive | inactive | inactive | inactive
35 | NC(=O)c1ccccc1O | inactive | inactive | inactive | inactive | inactive | inactive | inactive | inactive | inactive | inactive
36 | CCOC(=O)[C@H](CCc1ccccc1)N[C@@H](C)C(=O)N1[C@H](C(=O)O)C[C@H]2CCCC[C@@H]21 | inactive | inactive | inactive | inactive | inactive | inactive | inactive | inactive | inactive | inactive
37 | O=C1C(=O)c2ccccc2C(O)=C1C1CCC(c2ccc(Cl)cc2)CC1 (centres undefined) | 0.004 µM (active) | 0.0071 µM (active) | 0.0045 µM (active) | 0.0045 µM (active) | 0.0057 µM (active) | 0.005 µM (active) | 0.0007 µM (active) | 0.0025 µM (active) | 0.002 µM (active) | 0.01 µM (active)
38 | CC(=O)Nc1ccc(S(=O)(=O)Nc2ccc([N+](=O)[O-])cc2)cc1 | inactive | inactive | inactive | inactive | inactive | inactive | inactive | inactive | inactive | inactive
39 | Cc1c(-c2ccccc2)oc2c(C(=O)OCCN3CCCCC3)cccc2c1=O | inactive | inactive | inactive | inactive | inactive | inactive | inactive | inactive | inactive | inactive
40 | CCOC(=O)c1ccc(N)cc1 | inactive | inactive | inactive | inactive | inactive | inactive | inactive | inactive | inactive | inactive
41 | CCCCc1cc2ccccc2c(OCCN(C)C)n1 | inactive | inactive | inactive | inactive | inactive | inactive | inactive | inactive | inactive | inactive
42 | CC(=O)OC[C@H]1O[C@@H](n2ncc(=O)[nH]c2=O)[C@H](OC(C)=O)[C@@H]1OC(C)=O | inactive | inactive | inactive | inactive | inactive | inactive | inactive | inactive | – | inactive
43 | C[C@@H](O)[C@H]1C(=O)N2C(C(=O)O)=C(S[C@@H]3CN[C@H](CNS(N)(=O)=O)C3)[C@H](C)[C@H]12 | inactive | inactive | inactive | inactive | inactive | inactive | inactive | inactive | inactive | inactive
44 | N#CCC(=O)NN | inactive | inactive | inactive | inactive | inactive | inactive | inactive | inactive | inactive | inactive
45 | O=C(Nc1ccc([N+](=O)[O-])cc1)Nc1ccc([N+](=O)[O-])cc1 | inactive | inactive | inactive | inactive | inactive | inactive | inactive | inactive | inactive | inactive
